Screens deposited in PubChem by Broad Institute.
This is a sample that favours compounds with a hit; in the whole collection about 3.9% have one here.
NSD2 HMT inh: NSD2 histone methyltransferase inhibitors, primary screen, biochemical, AlphaScreen, single concentration, set 2 | Histone-lysine N-methyltransferase NSD2 (Homo sapiens), O96028 | NSD2 peptide methylation, 120 min | inhibition, % at 12.5 µM | 310,000 tested, 0.54% active; in the data active = inhibition above about 50%
CDK5 inh: inhibitors of human CDK5/p35 kinase, primary screen, biochemical, single concentration. Cyclin-dependent kinase 5 (Homo sapiens) + Cyclin-dependent kinase 5 activator 1 (Homo …. Recombinant CDK5/p35, ADP-Glo luminescence, 60 min. inhibition, % at 10 µM. 330,000 tested, 0.01% active;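 active = highest replicate inhibition of at least 50% and at least 75% of replicates reaching 50%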
SUMO Mot1 rescue: yeast Mot1-301 growth rescue at high temperature, primary screen, SUMOylation pathway inhibitor project, S. cerevisiae, ATP luminescence, 38.5C; S. cerevisiae Mot1-301 growth rescue; percent above DMSO median, 100 means doubled; growth rescue, % at 18.8 µM; 320,000 tested, 1% active; AID 2716, 2010;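 active = every valid replicate shows activation above 250% relative to neutral control wells; inactive = the rest, any valid replicate at or below 250%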
Glyco luc inh: increase of ERlucT glycosylation luciferase signal, primary screen, N-linked glycosylation inhibitor project, D54 ERlucT cells, luminescence, set 2. D54 ERlucT glycosylation luciferase reporter, 24 h; percent of 100 nM tunicamycin response. reporter increase, % at 12.5 µM. 360,000 tested, 0.23% active. AID 588692, 2011;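 active = mean luciferase reporter signal, scaled so untreated is 0 and the glycosylation-blocking control 100, at or above a set limit in every replicate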;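 also: luciferase carries N-glycosylation sites so blocking glycosylation raises the light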
ALR H2O2 inh: inhibitors of human ALR sulfhydryl oxidase, primary screen, biochemical, H2O2 detection, HRP-luminol luminescence, single point; 290,000 tested, 3.8% active; inhibition, % (test concentration not listed); FAD-linked sulfhydryl oxidase ALR (Homo sapiens), P55789; purified ALR, DTT oxidation;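 active = mean replicate inhibition above about 79%, with every replicate also reaching it, limit read from the data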
Target sequence (P55789 whole entry, looked up): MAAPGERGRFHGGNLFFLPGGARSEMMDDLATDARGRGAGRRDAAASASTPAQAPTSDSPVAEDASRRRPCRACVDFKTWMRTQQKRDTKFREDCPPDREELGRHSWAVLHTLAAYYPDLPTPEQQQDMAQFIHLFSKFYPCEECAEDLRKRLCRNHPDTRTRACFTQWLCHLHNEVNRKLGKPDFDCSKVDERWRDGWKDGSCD
Casp6 inh: human caspase-6 inhibitors, primary screen, biochemical, VEID-R110 fluorescence, single point, set 2; purified caspase-6, Z-VEID-R110 cleavage fluorescence; inhibition, % at 12.5 µM; 350,000 tested, 0.53% active; AID 686996, 2013;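 active = mean inhibition across replicates at least about 35%, with every replicate also reaching that limit, limit read from the data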
Target sequence (P55212 24-179 limits assumed): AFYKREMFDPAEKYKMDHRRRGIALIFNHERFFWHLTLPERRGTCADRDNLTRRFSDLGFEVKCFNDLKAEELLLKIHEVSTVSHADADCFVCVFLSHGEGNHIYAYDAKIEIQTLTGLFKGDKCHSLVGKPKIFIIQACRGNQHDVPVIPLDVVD
Target sequence (P55212 194-293 limits assumed): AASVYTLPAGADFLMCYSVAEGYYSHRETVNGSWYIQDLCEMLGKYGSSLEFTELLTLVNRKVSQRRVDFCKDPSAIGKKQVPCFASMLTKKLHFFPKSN
Yeast Mot1 SUMO: growth restoration of Mot1-301 yeast on galactose, dose response, SUMO pathway inhibitor project, whole organism, S. cerevisiae, ATP luminescence, cherry-picked samples; shares compounds with SUMO Mot1 rescue; S. cerevisiae Mot1-301 galactose growth, 24 h; -100 = growth of slx-deleted rescue strain; growth activity, percent, % at 42 µM; 2,300 tested, under 10 active; AID 493004, 2010;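 active = Signal drops as the depositor expects, and the fitted half-maximal dose is no more than ten times the top valid tested dose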;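 also: more negative values mean stronger growth rescue toward the control strain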
Numbers stand for hits; n = inactive; x = no result shown; + = active, no number.

SMILES | NSD2 HMT inh | CDK5 inh | SUMO Mot1 rescue | Glyco luc inh | ALR H2O2 inh | Casp6 inh | Yeast Mot1 SUMO
C/C=C/c1ccc2c(c1)O[C@H](CN(C)C(=O)c1ccccn1)[C@@H](C)CN([C@@H](C)CO)S2(=O)=O | x | x | x | x | x | n | x
CC(=O)NC1CCCN(O)C(=O)/C=C(\C)CCOC(=O)C(NC(C)=O)CCCN(O)C(=O)/C=C(\C)CCOC(=O)C(NC(C)=O)CCCN(O)C(=O)/C=C(\C)CCOC1=O (configuration not stated) | x | x | 559.3 | n | n | x | n
CCn1c(SCC(=O)Nc2ccc(C(=O)OC)cc2)nc2cccnc21 | x | n | n | n | n | x | x
Brc1ccc2c(c1)OCCOCCOc1cc(Br)ccc1OCCOCCOCCO2 | x | n | n | n | n | x | x
CC(C)NC(=O)N(C)C[C@H]1OCCCC[C@@H](C)Oc2ccc(NS(=O)(=O)c3ccc(F)cc3)cc2C(=O)N([C@H](C)CO)C[C@@H]1C | x | x | x | x | x | n | x
CCCCNC(=O)N1CCC(CCC(=O)N(C)Cc2ccccc2)CC1 | n | n | 375 | n | n | n | n
COc1cc(CN2CCCC(CO)(Cc3cccc(Cl)c3)C2)cc2c1OCO2 (configuration not stated) | n | n | + | n | x | n | n
O=C(C[C@H]1C=C[C@H](NC(=O)CN2CCOCC2)[C@H](CO)O1)NCCc1ccncc1 | x | x | x | x | x | n | x
CCOC(=O)c1[nH]c2ccc(F)cc2c1NC(=O)CCN1CCOCC1 | n | n | 383 | n | n | n | n
O=C(CCc1ccccc1)N1CCN(c2ccccc2F)CC1 | n | n | 793 | n | n | n | n
COc1ccc(-c2ccc([C@@H]3[C@@H](CO)N4C(=O)CNC[C@@H]34)cc2)cc1 | x | x | x | x | x | n | x
O=C(Nc1ccc2c(c1)OCO2)N[C@H]1CC[C@@H](CCNC(=O)C2CCCC2)O[C@@H]1CO | x | x | x | x | x | n | x
COc1cc(/C=N/NC(=O)CCN2CCCCC2)ccc1O | n | n | n | n | 99 | n | x
CSc1ccc(CN2CCN(S(=O)(=O)Cc3ccccc3)CC2)cc1 | n | n | 379.4 | n | x | n | n
CCCNC(=O)N1CCC2(CC1)CN(S(C)(=O)=O)[C@H](CO)c1c2c2ccc(OC)cc2n1C | x | x | x | x | x | n | x
O=C(COC(=O)c1ccc([N+](=O)[O-])s1)c1ccc[nH]1 | n | n | 516 | n | n | 99 | n
Cn1c(=O)[nH]c(=O)c2c1nc(NCCN)n2CCOc1ccccc1 | n | n | 461 | n | n | n | n
O=C(O)CNS(=O)(=O)Cc1ccccc1 | n | n | 917.5 | n | x | n | n
OC[C@@H]1CC[C@@H]2O[C@H](CCc3ccc(C#CCc4ccccc4)cc3)[C@H](n3cc(-c4ccccc4)nn3)C[C@@H]2O1 | x | x | x | x | x | n | x
COc1ccc(CCNC(=O)CCNC(=O)c2ccco2)cc1 | n | n | n | n | n | n | x
O=S(=O)(Cc1ccccc1)N1CCN(c2ncccn2)CC1 | n | n | 398.8 | n | n | n | n
CCC(C)(C)n1nnnc1C(c1ccc(OC)c(OC)c1)N1CCN(c2cccc(OC)c2)CC1 (configuration not stated) | n | n | + | n | n | x | n
Nc1cc(Cl)ccc1N1C(=O)CCC1=O | n | n | n | n | n | n | x
CCOC(=O)C1(CCOc2ccccc2)CCN(Cc2cccc(OC)c2O)CC1 | n | n | 517.0 | n | n | n | n
CC(=O)Nc1ccc(CN2CCCC(CO)(Cc3cccc(Cl)c3)C2)cc1 (configuration not stated) | n | n | + | n | x | n | n
SMILES | NSD2 HMT inh | CDK5 inh | SUMO Mot1 rescue | Glyco luc inh | ALR H2O2 inh | Casp6 inh | Yeast Mot1 SUMO
O=S(=O)(CCN1CCCCC1)Oc1ccc(Cl)cc1Cl | n | n | 921.7 | n | x | n | n
C[C@H](O)C#Cc1cnc2c(c1)C(=O)N([C@@H](C)CO)C[C@@H](C)[C@H](CN(C)C(=O)CC1CC1)O2 | x | x | x | x | x | n | x
CO[C@@H](CN(C)S(=O)(=O)c1ccc(C)cc1)[C@H](C)CN(Cc1ccccc1Cl)[C@@H](C)CO | x | x | x | x | x | n | x
Nc1cc[n+](CC(=O)Nc2ccccc2)cc1 | n | n | 798.9 | n | n | n | n
CC(=O)c1c(N2CCCC2)[nH]c(-c2ccccc2)nc1=S | n | n | n | n | n | n | x
O=C(CSc1nc(O)cc(=O)n1-c1ccccc1)NC1CCCCC1 | n | n | 584 | n | n | x | n
COC(=O)C[C@@H]1C[C@@H]2c3cc(NC(=O)Nc4ccccc4F)ccc3O[C@@H]2[C@@H](CO)O1 | x | x | x | x | x | n | x
CC(C)c1onc(C(=O)N(C)Cc2ccccc2)c1[N+](=O)[O-] | n | n | 726 | n | n | n | n
CCNC(=O)C[C@@H]1CC[C@@H]2[C@H](COc3ccc(NC(=O)Nc4ccccc4F)cc3C(=O)N2C)O1 | x | x | x | x | x | n | x
N/C(=N\OC(=O)c1ccc(Cl)cc1)c1ccccn1 | n | n | n | n | n | n | x
C/C=C(/C)C(=O)OC1c2c(ccc3ccc(=O)oc23)OC(C)(C)C1OC(=O)/C(C)=C\C (configuration not stated) | x | n | 730 | n | n | n | n
COCC(=O)N(C)C[C@H]1Oc2cc(-c3ccccc3F)ccc2S(=O)(=O)N([C@@H](C)CO)C[C@@H]1C | x | x | x | x | x | n | x
S=C(Nc1ccc(Cl)cc1)Nc1cccc2cnccc12 | n | n | n | n | n | n | x
Cc1c(Cl)cccc1NC(=S)NCCCN(C)C | n | n | 393 | n | n | n | n
C[C@H]1CN([C@@H](C)CO)C(=O)CCCn2cc(nn2)CO[C@H]1CN(C)Cc1ccc(O)cc1 | x | x | x | x | x | n | x
CC1CCCC(C)N1/N=C/c1cc(Br)cc(Br)c1O (configuration not stated) | n | n | 476 | n | n | x | n
Cc1cccc(OCCC(=O)Nc2ccc(F)c(F)c2)c1 | n | n | 380 | n | n | n | n
COc1cc(C(=O)COC(=O)C2CCCCC2)cc(OC)c1OC | n | n | n | n | n | n | x
COc1ccc(S(=O)(=O)Nc2ccc3c(c2)C(=O)N([C@H](C)CO)C[C@H](C)[C@@H](CN(C)C(=O)CCCN(C)C)OCCCC[C@H](C)O3)cc1 | x | x | x | x | x | n | x
C/C(CC(=O)NC1CCCCC1)=N\NC(=O)Cc1ccc(-c2ccccc2)cc1 | n | n | 437.0 | n | n | n | n
CN(C)C(=O)C[C@@H]1C[C@H]2c3cc(NC(=O)c4ccc5c(c4)OCO5)ccc3O[C@H]2[C@H](CO)O1 | x | x | x | x | x | n | x
C/C=C/c1ccc([C@@H]2[C@H](CO)N(C(=O)CC)C23CN(S(C)(=O)=O)C3)cc1 | x | x | x | x | x | n | x
CN(C)C(/C=C/Nc1cccc(Br)c1)=C(C#N)C#N | n | n | 433 | n | n | n | n
